High-throughput results (PubChem)
Cruzain Triton = qHTS Assay for Promiscuous and Specific Inhibitors of Cruzain (with detergent). 200,000 compounds, 0.43% hits. Potency, µM, without a hit: max response, negative = inhibition, hits mostly inhibitors. Cruzipain (Trypanosoma cruzi), P25779. purified cruzain, Z-FR-AMC fluorescence, 0.01% Triton. AID 1478, 2009;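 note: plate controls were neutral wells for no effect and buffer without enzyme for full effect; nearly all actives have a fitted effect of over 40% in size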
Target sequence (P25779 123-467 limits assumed): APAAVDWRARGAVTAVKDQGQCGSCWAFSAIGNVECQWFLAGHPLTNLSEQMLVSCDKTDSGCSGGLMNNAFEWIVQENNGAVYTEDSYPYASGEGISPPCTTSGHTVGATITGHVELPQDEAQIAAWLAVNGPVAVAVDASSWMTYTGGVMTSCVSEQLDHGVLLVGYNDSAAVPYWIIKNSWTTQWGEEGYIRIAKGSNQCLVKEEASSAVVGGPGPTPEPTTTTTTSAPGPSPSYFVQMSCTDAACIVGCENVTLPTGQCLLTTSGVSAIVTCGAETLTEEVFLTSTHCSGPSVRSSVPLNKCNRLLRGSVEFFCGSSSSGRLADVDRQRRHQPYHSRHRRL
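Cysteine protease activity tested under reducing, mildly acidic conditions (100 mM sodium acetate pH 5.5, 5 mM DTT) plus 0.01% Triton X-100. Cruzain 1.5 nM; substrate Z-FR-AMC 2 uM; 15 min compound preincubation at room temperature.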
Cruzain noTriton = qHTS Assay for Promiscuous and Specific Inhibitors of Cruzain (without detergent); Cruzipain (Trypanosoma cruzi), P25779; purified cruzain, Z-FR-AMC fluorescence, no detergent; Potency, µM, for the others: max response, negative = inhibition, usual class: inhibitors; 200,000 compounds, 2.3% hits;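 note: plate controls were enzyme without inhibitor for no effect and buffer without enzyme for full effect; nearly all actives have a fitted effect of over 40% in size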
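Purified cruzain at 1.5 nM, pre-incubated 15 min with compound at room temperature in 100 mM sodium acetate pH 5.5, 5 mM DTT, 0.00005% Triton X-100. Reaction started with 2 uM Z-FR-AMC; AMC fluorescence increase over 60 s gives rate.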
Starred values were filed as active, the others as inactive; ? = inconclusive; ! = not active in a repeat. Shown are actives, neighbours in structure and some others; about 2.6% of the full set was active somewhere. Calls come from the whole dose curve; as a rule, active = well fitted curve in the direction sought with a large enough effect; inconclusive = small, poorly fitted or top-dose-only effect, or another doubt; inactive = no such curve, though single readings can be large; an effect the other way counts as inactive or inconclusive. Potency is the fitted concentration of half-maximal effect.

SMILES	Cruzain Triton	Cruzain noTriton
CC1CCN(c2ccccc2NC(=S)NC(=O)c2ccc(-c3cccc([N+](=O)[O-])c3)o2)CC1	2%	7.9µM*
Cc1ccc(-c2cc3nc(-c4ccccc4)cc(N4CCOCC4)n3n2)cc1	-7%	?
NC(=O)Cn1c(=O)n(Cc2ccco2)c(=O)c2c3c(sc21)CCCCC3	-3%	7%
O=C(CCc1ccccc1)N/N=C/c1cc(Br)ccc1O	-5%	20µM*
Cc1ccc(C(=O)Nc2nc(-c3nnn(-c4cccc(Cl)c4C)c3C)ns2)cc1C	-2%	?
CC(C)CCNC(=O)c1ccc2c(c1)N(Cc1cccc(Cl)c1)C(=O)c1ccccc1S2	1%	?
O=C(OCC1OC(n2ccc(=O)[nH]c2=O)C(O)C1OC(=O)c1ccccc1)c1ccccc1 (stereo not drawn)	0%	0%
COc1ccc(-n2c(SCC(=O)NC3CCCCC3)nc3c([nH]c4ccccc43)c2=O)cc1	-1%	-3%
Cc1ccc(OCC(=O)Nc2nonc2-c2ccc(C)c(C)c2)cc1C	-3%	-9%
Cc1cc(C)c2cc(CN(CCN3CCCC3)C(=O)Nc3ccc(F)cc3)c(=O)[nH]c2c1	-2%	?
CCC(C)NC(=O)COC(=O)c1ccccc1OCC(=O)Nc1ccc(Br)cc1 (stereo not drawn)	3%	15%
COc1ccc(C2CC(c3ccccc3)=NN2C(=O)COC(=O)c2cccc(S(=O)(=O)N(C)C)c2)cc1 (stereo not drawn)	4%	?
c1ccc(CNc2oc(-c3ccccc3)nc2-c2cccc3ccccc23)cc1	-2%	16µM*
N=c1oc2ccc3ccccc3c2cc1-c1nc(-c2ccccc2)cs1	-5%	25µM*
Cc1cccc(NC(=O)c2ccc(F)c(S(=O)(=O)NCc3ccc4c(c3)OCO4)c2)c1	0%	-4%
Cc1ccc(-n2c(C)cc(/C=c3/sc4nc5ccccc5n4c3=O)c2C)cc1	0%	10µM*
CCN(CC)c1ccc(C(=O)N2CCC(c3c[nH]c4ccccc34)(c3c[nH]c4ccccc34)CC2)cc1	-2%	10µM*
CCOC(=O)c1c(C)[nH]c(C)c1S(=O)(=O)N1CCC(C(=O)Nc2ccccc2CC)CC1	1%	9%
CCOC(=O)c1sc2ccccc2c1S(=O)(=O)NCc1ccccc1OC	-7%	-7%
COc1cccc(C(=O)NCCSc2c(-c3ccc(F)cc3)[nH]c3ccccc23)c1OC	-4%	?
COc1ccc(N(C)C(=O)NCc2noc3ccc(C)cc23)c(OC)c1	-2%	16%
O=C(C1COc2ccccc2O1)N1CCn2c(nc3ccccc32)C1 (stereo not drawn)	-30%	13µM*
CC(=O)c1cccc(NC(=O)C(OC(=O)c2cccc(S(=O)(=O)N(C)c3ccccc3)c2)c2ccccc2)c1 (stereo not drawn)	-1%	25µM*
Fc1cnc(N2CCc3ccccc32)nc1N1CCc2ccccc21	7%	3.2µM*
COc1ccc(C)cc1NC(=O)COC(=O)c1ccc(OCc2ccc(Cl)cc2Cl)c(OC)c1	-1%	25µM*
SMILES	Cruzain Triton	Cruzain noTriton
O=C(Nc1ccccc1)N1CCC2(CC1)CCN(C(=O)c1cccc(F)c1)CC2	7%	4%
Cc1nn(-c2ccccc2)c2c1N(CCCC(=O)NC(C)c1ccccc1)C(=O)CS2 (stereo not drawn)	-4%	?
CCOc1cccc(C(=O)Nc2ccc(N3CCN(S(C)(=O)=O)CC3)cc2)c1	5%	2%
CCOC(=O)c1c(-c2ccccc2)oc2ccc(NS(=O)(=O)c3cc(C)c(C)cc3C)cc12	-3%	7.9µM*
NS(=O)(=O)c1ccc(NS(=O)(=O)c2ccc(NC(=O)c3ccc(-c4ccccc4)cc3)cc2)cc1	-25%	13µM*
Cc1cc(C)cc(NC(=O)C2CCCN(C(=O)c3cnn(-c4ccccc4)c3-n3cccc3)C2)c1 (stereo not drawn)	-8%	?
Cc1sc2nc(COC(=O)c3ccc(N4CCCC(C)C4)c([N+](=O)[O-])c3)[nH]c(=O)c2c1C (stereo not drawn)	-5%	7.9µM*
COc1ccc(CN(Cc2ccco2)c2cnc(S(C)(=O)=O)nc2C(=O)Nc2ccc(C)c(C)c2)cc1	-3%	20µM*
O=[N+]([O-])c1ccc(N2CCN(S(=O)(=O)c3ccccc3)CC2)cc1NCC1CCCO1 (stereo not drawn)	-4%	12%
CC(C)COc1ccc(C(=O)Nc2nnc(S(=O)(=O)N(C)Cc3ccco3)s2)cc1	-5%	?
COCCN1CCn2c(nc3cc(NC(=O)c4cccs4)ccc32)C1	5%	3%
CCNC(C)(C)[C@@H](SS)c1ccc(Br)cc1	2%	-12%
COc1ccc(/C(C)=N/OC/C(O)=C(\C#N)c2nc3ccccc3[nH]2)cc1	1%	5µM*
O=C(CSc1nc(-c2ccccc2)nc2ccccc12)Nc1nccs1	-2%	?
CCc1cc2c(=O)c(-c3cnn(-c4ccccc4)c3)c(C)oc2cc1OCC(=O)Nc1ccc(F)c(F)c1	-1%	25µM*
CCOc1ccc(/C=C/C(=O)c2ccc(-c3ccccc3)cc2)cc1	-11%	-29%
CCCCOc1ccc(C(=O)N2CCC(c3nc4ccccc4o3)CC2)cc1	-9%	14%
COC(=O)c1ccc(-n2c(C)cc(-c3csc(NC(=O)c4ccc(S(=O)(=O)N(C)C)cc4)n3)c2C)cc1	-2%	4µM*
CCOC(=O)c1c(-c2cccc([N+](=O)[O-])c2)csc1NC(=O)CCCOc1ccccc1OC	-7%	-10%
COc1cc(OC)c(NC(=O)c2noc3c2CSc2ccccc2-3)cc1Cl	-8%	-3%
COc1ccc(NC(=O)c2cc(-c3ccccc3OC)on2)cc1	-6%	-10%
Cc1ccc(Cn2c(SCC(C)C)nc3c2c(=O)[nH]c(=O)n3C)cc1	1%	10µM*
CCCCNC(=O)NS(=O)(=O)c1ccc(C)cc1	-1%	8%
Cc1ccc2scc(N3CCCCC3)c(=O)c2c1	-4%	-1%
CCN1c2ccccc2-c2nc(SCC(=O)Nc3cc(C)c(Cl)cc3OC)ncc2S1(=O)=O	-3%	25µM*
SMILES	Cruzain Triton	Cruzain noTriton
COc1cccc(-n2c(SCc3cccc(C)c3)nc3c([nH]c4ccccc43)c2=O)c1	-1%	16µM*
O=C(NCCc1cn2ccccc2n1)c1ccccc1F	-14%	?
Cn1c(=O)c2[nH]c(CS(=O)(=O)Cc3nc4c([nH]3)c(=O)n(C)c(=O)n4C)nc2n(C)c1=O	6%	0%
CCOC(=O)c1c(C)oc2nc(C)nc(N3CCN(c4cccc(C)c4C)CC3)c12	-1%	6%
CCOC(=O)N1[C@@H]2C=C(C)[C@@H]2[C@@H]2[C@@H](C)C(=O)N21	13µM*	13µM*
Cc1ccc(-c2nc3cc(C(C)C)ccc3o2)cc1NC(=O)c1cc([N+](=O)[O-])ccc1N1CCOCC1	-1%	-5%
CCOc1cc(/C=N/N=C(/N)c2nonc2N)cc(Br)c1OCc1ccc(Cl)cc1	2%	4µM*
COc1ccc(C(CC(=O)Nc2ccc(C)cn2)N2Cc3ccccc3C2=O)cc1OC (stereo not drawn)	-1%	-6%
Cc1ccccc1NC(=O)/C(=C/c1ccccc1)c1ccccc1	-1%	-5%
CCc1ccc(S(=O)(=O)c2nnn(-c3cccc(C)c3)c2N)cc1	-8%	-1%
COc1cc(-c2nnc(SCC(=O)N(C)C3CCCCC3)o2)cc(OC)c1OC	-14%	-25%
